Laboratory results: PubChem BioAssay (NCI)
The panel holds about 83,000 compounds, 20% with a hit somewhere; the sample as a whole holds those more often.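 Treatment: one concentration, 48 hours, 96-well format. Scoring: percent growth, with anything below 10 considered active.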 Calls of active or inactive are those of the source.

Key:
Test in all cases: NCI-60 one-dose screen, 48 h (100 = growth as untreated, 0 = no growth, -100 = all killed)
Conditions in all cases: 10 µM unless noted
[1] = system: HT29 colon
[2] = system: SNB-75 CNS
[3] = system: SNB-19 CNS
[4] = system: U251 CNS
[5] = system: PC-3 prostate
[6] = system: SK-MEL-5 melanoma
[7] = system: UACC-62 melanoma
[8] = system: SK-MEL-28 melanoma
[9] = system: SK-MEL-2 melanoma
[10] = system: EKVX NSCLC
[11] = system: SN12C renal
[12] = system: UO-31 renal
[13] = system: TK-10 renal
[14] = system: ACHN renal
[15] = system: CAKI-1 renal
[16] = system: CCRF-CEM leukemia
[17] = system: MOLT-4 leukemia
[18] = system: SR leukemia
[19] = system: LOX IMVI melanoma
[20] = system: A498 renal

Measured: growth

Nc1nc(N)c2c(n1)NC(c1ccc(C(F)(F)F)cc1)CC(c1ccc(Nc3nc(NCCO)nc(Nc4ccc(Cl)cc4)n3)cc1)=N2 (configuration not stated)
active: [1] -66.6% | [3] -79.1% | [4] -22.3% | [5] -31.5% | [6] -92.8% | [7] -41.5% | [8] -94.6% | [9] -80.3% | [10] -47.3% | [11] -40.2% | [12] -48.6% | [14] -90.2% | [15] -88.1% | [16] -5.25% | [17] -15.2% | [18] -31.7%
inactive: [2] 35.4% | [13] 91.1%

C#C[C@]1(O)CC[C@H]2[C@@H]3CC=C4c5sc(Nc6ccc(Cl)cn6)nc5CC[C@]4(C)[C@H]3CC[C@@]21C
inactive: [1] 47.2% | [3] 54.5% | [4] 19.1% | [5] 29.9% | [6] 84% | [7] 28.3% | [10] 42.3% | [11] 79.5% | [12] 40% | [15] 29.1% | [16] 15.1%
active: [2] -0.325% | [19] 0.11% | [8] -27% | [20] -6.58% | [17] 2.85% | [18] 7.04%

C[C@@H]1CN(c2ccc3ncc(C#Cc4cncc(C(=O)Nc5ccc(CN6CCN(C)CC6)c(C(F)(F)F)c5)c4)n3n2)C[C@H](C)O1
active: [1] -65.8% | [2] -79.3% | [3] -4.76% | [4] -97.9% | [5] 0.777% | [6] -94.5% | [7] -65.9% | [8] -89.5% | [9] -89.7% | [10] -18.9% | [11] -26.7% | [12] -87.9% | [13] -91.1% | [14] -94% | [15] -94.1% | [20] -90.4% | [16] 3.83% | [17] 1.65% | [18] -24.3%

Cn1cc(-c2cc(N)n3nc(-c4cn(C)c5ccc(Br)cc45)cc3n2)c2cc(Br)ccc21
inactive: [2] 82.2% | [3] 104% | [5] 71.9% | [6] 108% | [7] 92.1% | [8] 97.2% | [9] 120% | [10] 90.7% | [11] 90.3% | [12] 81.8% | [13] 133% | [14] 92.2% | [15] 79% | [20] 102% | [16] 22.8% | [17] 48.9%
active: [1] 4.96% | [4] -37.9% | [18] -13.5%

COc1ccc(/C=C2\SC(=Nc3cc(C)[nH]n3)NC2=O)cc1
inactive: [1] 107% | [2] 95.2% | [3] 90.8% | [4] 98.1% | [5] 81% | [6] 95.7% | [7] 90.6% | [8] 85% | [9] 121% | [10] 91.5% | [11] 96% | [12] 75.3% | [13] 102% | [14] 88.1% | [15] 83.4% | [16] 86.7% | [17] 94% | [18] 82%

C#Cc1nc(C2=C(C)C(O)CC2)cs1 (configuration not stated)
inactive: [1] 118% | [2] 96.1% | [3] 104% | [4] 104% | [5] 97.7% | [6] 101% | [7] 94.2% | [8] 105% | [9] 117% | [10] 113% | [11] 101% | [13] 151% | [14] 94.7% | [15] 110% | [16] 102% | [17] 95.1% | [18] 78.7%
active: [12] -66.1%

COc1cc(/C=C/C(=O)c2ccccc2)ccc1Oc1nc(NCCO)nc(N2CCOCC2)n1
active: [18] 8.72%
inactive: [1] 105% | [2] 99.8% | [3] 97.8% | [4] 88.4% | [5] 84.9% | [6] 99.3% | [7] 92.9% | [8] 107% | [9] 103% | [10] 95.5% | [11] 97.3% | [12] 80.8% | [13] 124% | [15] 86.2% | [16] 30.3% | [17] 71.3%

O=C(Oc1ccc2ccc(=O)oc2c1)c1ccc(Cl)cc1
inactive: [1] 115% | [2] 112% | [3] 93.2% | [4] 106% | [5] 103% | [6] 101% | [7] 97.3% | [8] 109% | [9] 113% | [10] 99.2% | [11] 98.7% | [12] 86.7% | [13] 125% | [15] 98.5% | [16] 103% | [17] 106% | [18] 96.6%

NS(=O)(=O)c1cccc(Nc2nc(SCC(=O)c3ccc([N+](=O)[O-])cc3)nc3ccccc23)c1
active: [6] 7.52% | [7] -12.7% | [17] -6.08%
inactive: [1] 71.2% | [2] 45.9% | [3] 73.7% | [4] 52.2% | [5] 24.2% | [8] 60.3% | [9] 13.2% | [10] 70.9% | [11] 56.9% | [12] 40.5% | [13] 95.6% | [14] 45.8% | [15] 27.6% | [16] 12% | [18] 17.5%

CCN1CCN(/C(=N\c2sc(-c3ccccc3)nc2-c2ccccc2)c2ccccc2)CC1
inactive: [1] 32.6% | [2] 89.1% | [3] 84.8% | [4] 67.4% | [5] 65.8% | [6] 93.4% | [7] 55.3% | [8] 80.6% | [9] 102% | [10] 78.8% | [11] 76.2% | [12] 64.5% | [13] 94.1% | [14] 88.8% | [15] 65.3% | [20] 113% | [16] 68.1% | [17] 60.7% | [18] 52.8%

COc1cc(/C=C/C(=O)c2ccc(Cl)cc2)ccc1Oc1nc(NCCO)nc(N2CCOCC2)n1
active: [18] 9.04%
inactive: [1] 111% | [2] 97.8% | [3] 99.3% | [4] 94% | [5] 95.3% | [6] 99.7% | [7] 93.9% | [8] 108% | [9] 99.7% | [10] 99.6% | [11] 96.6% | [12] 76.7% | [13] 110% | [14] 98.8% | [15] 94.2% | [16] 78.4% | [17] 78.6%

O=C(N/N=C/c1ccc([N+](=O)[O-])s1)c1[nH]c2ccc(Br)cc2c1-c1ccccc1
active: [1] -22.4% | [4] 9.11% | [6] -76.6% | [9] -19.4% | [10] 9.91% | [17] 9.21% | [18] 7.33%
inactive: [2] 26.2% | [3] 27.1% | [5] 26.5% | [7] 17.6% | [8] 38.5% | [11] 17.5% | [12] 46.6% | [13] 83.3% | [14] 12.7% | [15] 23.6% | [16] 16.1%

COc1cc(/C=C/C(=O)c2ccc(F)cc2)ccc1Oc1nc(NCCO)nc(N2CCOCC2)n1
active: [16] 4.33% | [17] 6.59% | [18] -0.24%
inactive: [1] 53.5% | [2] 92.2% | [3] 69.4% | [4] 44.1% | [5] 70.8% | [6] 82.1% | [7] 57.2% | [8] 91.3% | [9] 93.9% | [10] 82.8% | [11] 84.6% | [12] 61.2% | [13] 146% | [14] 70.9% | [15] 71.9%

CN(C)c1ccc(/C=C2\Cc3c(F)ccc(Br)c3C2=O)cc1
inactive: [1] 104% | [2] 87.8% | [3] 93.1% | [4] 91.6% | [5] 92% | [6] 96.4% | [7] 83.3% | [8] 97.4% | [9] 108% | [10] 80.5% | [11] 98.2% | [12] 77% | [13] 140% | [14] 84.8% | [15] 82% | [16] 94.2% | [17] 97.7% | [18] 76%

CN1CCc2c(sc3ncnc(N/N=C/c4ccc(Cl)c(Cl)c4)c23)C1
active: [1] -46.6% | [4] -43.6% | [7] -26.8% | [14] -84.7% | [16] 8.1% | [18] -22.8%
inactive: [2] 79.5% | [3] 42% | [5] 53.6% | [6] 86.6% | [8] 21.4% | [9] 117% | [10] 60.8% | [11] 81.2% | [12] 29.7% | [13] 137% | [15] 10.6% | [17] 26.6%

O=C1Nc2ccccc2Oc2ccc(S(=O)(=O)CC3CO3)cc21 (configuration not stated)
inactive: [1] 58.8% | [2] 90.6% | [3] 96.9% | [4] 77.6% | [5] 62.3% | [6] 90% | [7] 67.6% | [8] 64.1% | [9] 85.5% | [10] 75.2% | [11] 71.5% | [12] 65.9% | [13] 91.6% | [14] 46.4% | [15] 44.1% | [20] 102% | [16] 25.7% | [17] 42.8%
active: [18] 0.309%

C#Cc1nc(C2=C(C)/C(=N/OCc3ccccc3)CC2)cs1
inactive: [1] 67% | [3] 72.8% | [4] 37.6% | [5] 82.3% | [6] 85.7% | [7] 62.5% | [8] 94.6% | [9] 98.7% | [10] 19.4% | [11] 66.6% | [13] 158% | [17] 60.7%
active: [2] -88.4% | [12] -93.8% | [14] 0.823% | [15] -20.1% | [16] -30.2% | [18] -52.4%

COc1cc(-c2ccc3ncnc(NC(C)c4ccccc4)c3c2)cnc1OC (configuration not stated)
inactive: [1] 65% | [2] 32.8% | [3] 48.7% | [4] 63.4% | [5] 29.5% | [6] 74.4% | [7] 63.4% | [8] 60.9% | [9] 47.3% | [10] 19.5% | [11] 39.1% | [12] 19.1% | [14] 21% | [15] 16.4% | [16] 56.3% | [17] 45.1% | [18] 43.7%
active: [20] -14.9%

O=C1Nc2cc(Cl)ccc2/C1=C\c1ccc(OCc2ccc([N+](=O)[O-])cc2)cc1
inactive: [1] 76.8% | [2] 57.5% | [3] 91% | [4] 81.6% | [5] 59.4% | [6] 84.4% | [7] 67.8% | [8] 84.7% | [9] 101% | [10] 82.5% | [11] 79.5% | [12] 50.7% | [14] 43% | [15] 64.6% | [20] 81% | [17] 97.4% | [18] 87.5%
active: [16] 5.4%

C#Cc1nc(C2=C(C)C(OC(=O)CCC(=O)O)CC2)cs1 (configuration not stated)
active: [12] -19.3%
inactive: [1] 125% | [2] 98.3% | [3] 104% | [4] 106% | [5] 102% | [6] 101% | [7] 95.3% | [8] 115% | [9] 114% | [11] 101% | [13] 157% | [15] 101% | [16] 93.9% | [17] 106% | [18] 64.1%

O=C1Nc2ccc(Cl)cc2/C1=C/c1ccc(OCC(=O)c2ccc(Br)cc2)cc1
inactive: [1] 103% | [2] 75.7% | [3] 89.7% | [4] 98.3% | [5] 81.8% | [6] 96.9% | [7] 83.4% | [8] 99.3% | [9] 113% | [10] 81.6% | [11] 93.5% | [12] 73.4% | [14] 88.4% | [15] 76.1% | [20] 107% | [16] 102% | [17] 95.6% | [18] 103%
